Key:
Assay in all cases: SPOT peptide array binding signal intensity (averaged, normalized) (arbitrary units (background-subtracted, floor 0; scale differs between SH3 domains)); higher = stronger binding of the SH3 domain to the peptide
[1] = molecular target: AgAbp1
Procedure, shortened: (§1)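 Binding signal refers to normalized, background-subtracted spot intensity averaged over replicates, expressed in arbitrary units that differ between domains. GST-fused SH3 domains from four yeast species were incubated at 10 μg/ml overnight at 4°C on cellulose membranes of synthetic 15-mer peptides with cysteines replaced by serines. Bound protein was detected with anti-GST antibody, an HRP anti-mouse secondary and luminol, and quantified with Genespotter.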

[2] = molecular target: AgBbc1
Procedure, shortened: as §1

[3] = molecular target: AgBem1-D1
Procedure, shortened: as §1

[4] = molecular target: AgBzz1-D1
Procedure, shortened: as §1

[5] = molecular target: AgBzz1-D2
Procedure, shortened: as §1

[6] = molecular target: AgCyk3
Procedure, shortened: as §1

[7] = molecular target: AgFus1
Procedure, shortened: as §1

[8] = molecular target: AgHof1
Procedure, shortened: as §1

[9] = molecular target: AgHse1
Procedure, shortened: as §1

[10] = molecular target: AgLsb1
Procedure, shortened: as §1

[11] = molecular target: AgLsb4
Procedure, shortened: as §1

[12] = molecular target: AgMyo5
Procedure, shortened: as §1

[13] = molecular target: AgNbp2
Procedure, shortened: as §1

[14] = molecular target: AgRvs167
Procedure, shortened: as §1

[15] = molecular target: AgSho1
Procedure, shortened: as §1

[16] = molecular target: AgSla1-D1-D2
Procedure, shortened: as §1

[17] = molecular target: AgSla1-D3
Procedure, shortened: as §1

[18] = molecular target: CaAbp1-D1
Procedure, shortened: as §1

[19] = molecular target: CaAbp1-D2
Procedure, shortened: as §1

[20] = molecular target: CaBbc1
Procedure, shortened: as §1

[21] = molecular target: CaBem1-D1
Procedure, shortened: as §1

[22] = molecular target: CaBzz1-D1
Procedure, shortened: as §1

[23] = molecular target: CaBzz1-D2
Procedure, shortened: as §1

[24] = molecular target: CaCyk3
Procedure, shortened: as §1

[25] = molecular target: CaFus1
Procedure, shortened: as §1

[26] = molecular target: CaHof1
Procedure, shortened: as §1

[27] = molecular target: CaHse1
Procedure, shortened: as §1

[28] = molecular target: CaLsb1
Procedure, shortened: as §1

[29] = molecular target: CaLsb4
Procedure, shortened: as §1

[30] = molecular target: CaMyo5
Procedure, shortened: as §1

[31] = molecular target: CaNbp2
Procedure, shortened: as §1

[32] = molecular target: CaRvs167
Procedure, shortened: as §1

[33] = molecular target: CaRvs167-3
Procedure, shortened: as §1

[34] = molecular target: CaSho1
Procedure, shortened: as §1

[35] = molecular target: CaSla1-D1-D2
Procedure, shortened: as §1

[36] = molecular target: CaSla1-D3
Procedure, shortened: as §1

[37] = molecular target: ScAbp1
Procedure, shortened: as §1

[38] = molecular target: ScBbc1
Procedure, shortened: as §1

[39] = molecular target: ScBem1-D1
Procedure, shortened: as §1

[40] = molecular target: ScBzz1-D1
Procedure, shortened: as §1

[41] = molecular target: ScBzz1-D2
Procedure, shortened: as §1

[42] = molecular target: ScCyk3
Procedure, shortened: as §1

[43] = molecular target: ScFus1
Procedure, shortened: as §1

[44] = molecular target: ScHof1
Procedure, shortened: as §1

[45] = molecular target: ScHse1
Procedure, shortened: as §1

[46] = molecular target: ScLsb1
Procedure, shortened: as §1

[47] = molecular target: ScLsb2
Procedure, shortened: as §1

[48] = molecular target: ScLsb3
Procedure, shortened: as §1

[49] = molecular target: ScLsb4
Procedure, shortened: as §1

[50] = molecular target: ScMyo3
Procedure, shortened: as §1

[51] = molecular target: ScMyo5
Procedure, shortened: as §1

[52] = molecular target: ScNbp2
Procedure, shortened: as §1

[53] = molecular target: ScPex13
Procedure, shortened: as §1

[54] = molecular target: ScRvs167
Procedure, shortened: as §1

[55] = molecular target: ScSho1
Procedure, shortened: as §1

[56] = molecular target: ScSla1-D1-D2
Procedure, shortened: as §1

[57] = molecular target: ScSla1-D3
Procedure, shortened: as §1

[58] = molecular target: SpAbp1-D1
Procedure, shortened: as §1

[59] = molecular target: SpBbc1
Procedure, shortened: as §1

[60] = molecular target: SpBzz1-D1
Procedure, shortened: as §1

[61] = molecular target: SpBzz1-D2
Procedure, shortened: as §1

[62] = molecular target: SpCyk3
Procedure, shortened: as §1

[63] = molecular target: SpHof1
Procedure, shortened: as §1

[64] = molecular target: SpHof1-2
Procedure, shortened: as §1

[65] = molecular target: SpHof1-3
Procedure, shortened: as §1

[66] = molecular target: SpHse1
Procedure, shortened: as §1

[67] = molecular target: SpLsb1
Procedure, shortened: as §1

[68] = molecular target: SpLsb4
Procedure, shortened: as §1

[69] = molecular target: SpMyo1
Procedure, shortened: as §1

[70] = molecular target: SpNbp2
Procedure, shortened: as §1

[71] = molecular target: SpPex13
Procedure, shortened: as §1

[72] = molecular target: SpRvs167
Procedure, shortened: as §1

[73] = molecular target: SpSla1-D1-D2
Procedure, shortened: as §1

[74] = molecular target: SpSla1-D3
Procedure, shortened: as §1

Binder: VGFRLALKFPSRITG
- SPOT peptide array binding signal intensity [1]: 156
- SPOT peptide array binding signal intensity [2]: 89.2
- SPOT peptide array binding signal intensity [3]: 596
- SPOT peptide array binding signal intensity [4]: 231
- SPOT peptide array binding signal intensity [5]: 180
- SPOT peptide array binding signal intensity [6]: 107
- SPOT peptide array binding signal intensity [7]: 3790
- SPOT peptide array binding signal intensity [8]: 137
- SPOT peptide array binding signal intensity [9]: 3050
- SPOT peptide array binding signal intensity [10]: 17.2
- SPOT peptide array binding signal intensity [11]: 1990
- SPOT peptide array binding signal intensity [12]: 9.5
- SPOT peptide array binding signal intensity [13]: 1370
- SPOT peptide array binding signal intensity [14]: 55.5
- SPOT peptide array binding signal intensity [15]: 2510
- SPOT peptide array binding signal intensity [16]: 505
- SPOT peptide array binding signal intensity [17]: 31
- SPOT peptide array binding signal intensity [18]: 766
- SPOT peptide array binding signal intensity [19]: 1210
- SPOT peptide array binding signal intensity [20]: 179
- SPOT peptide array binding signal intensity [21]: 147
- SPOT peptide array binding signal intensity [22]: 976
- SPOT peptide array binding signal intensity [23]: 473
- SPOT peptide array binding signal intensity [24]: 118
- SPOT peptide array binding signal intensity [25]: 5990
- SPOT peptide array binding signal intensity [26]: 13.8
- SPOT peptide array binding signal intensity [27]: 966
- SPOT peptide array binding signal intensity [28]: 25
- SPOT peptide array binding signal intensity [29]: 716
- SPOT peptide array binding signal intensity [30]: 105
- SPOT peptide array binding signal intensity [31]: 2320
- SPOT peptide array binding signal intensity [32]: 703
- SPOT peptide array binding signal intensity [33]: 2360
- SPOT peptide array binding signal intensity [34]: 3450
- SPOT peptide array binding signal intensity [35]: 108
- SPOT peptide array binding signal intensity [36]: 782
- SPOT peptide array binding signal intensity [37]: 137
- SPOT peptide array binding signal intensity [38]: 11.5
- SPOT peptide array binding signal intensity [39]: 60
- SPOT peptide array binding signal intensity [40]: 188
- SPOT peptide array binding signal intensity [41]: 649
- SPOT peptide array binding signal intensity [42]: 137
- SPOT peptide array binding signal intensity [43]: 3260
- SPOT peptide array binding signal intensity [44]: 7.5
- SPOT peptide array binding signal intensity [45]: 3980
- SPOT peptide array binding signal intensity [46]: 12
- SPOT peptide array binding signal intensity [47]: 38
- SPOT peptide array binding signal intensity [48]: 1230
- SPOT peptide array binding signal intensity [49]: 152
- SPOT peptide array binding signal intensity [50]: 8.5
- SPOT peptide array binding signal intensity [51]: 26.5
- SPOT peptide array binding signal intensity [52]: 1400
- SPOT peptide array binding signal intensity [53]: 67.8
- SPOT peptide array binding signal intensity [54]: 180
- SPOT peptide array binding signal intensity [55]: 3930
- SPOT peptide array binding signal intensity [56]: 561
- SPOT peptide array binding signal intensity [57]: 246
- SPOT peptide array binding signal intensity [58]: 658
- SPOT peptide array binding signal intensity [59]: 97.5
- SPOT peptide array binding signal intensity [60]: 1110
- SPOT peptide array binding signal intensity [61]: 111
- SPOT peptide array binding signal intensity [62]: 75
- SPOT peptide array binding signal intensity [63]: 620
- SPOT peptide array binding signal intensity [64]: 179
- SPOT peptide array binding signal intensity [65]: 2110
- SPOT peptide array binding signal intensity [66]: 1790
- SPOT peptide array binding signal intensity [67]: 40.5
- SPOT peptide array binding signal intensity [68]: 913
- SPOT peptide array binding signal intensity [69]: 41
- SPOT peptide array binding signal intensity [70]: 2320
- SPOT peptide array binding signal intensity [71]: 578
- SPOT peptide array binding signal intensity [72]: 161
- SPOT peptide array binding signal intensity [73]: 17
- SPOT peptide array binding signal intensity [74]: 260

Source: the supplement of paper PMC4466140
